This note sets out measurements from PubChem BioAssay (Tox21).

A short description of experiment [1]: A CellTox Green Cytotoxicity Assay to monitor cytotoxicity in HepG2 cells - 8 hour (AID 1224890). Note: nearly all actives have a fitted effect of over 45% in size. Note: potency is the fitted concentration of half-maximal effect. The conditions noted are these: CellTox Green fluorescence; series mostly up to 76.8 µM. An outline of the steps:
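Real-time cytotoxicity: fluorescence of a cell-impermeant cyanine dye binding DNA of dead HepG2 cells, measured repeatedly (0–40 h) during compound exposure at 37 C. Cells seeded 600/well with reagent, dosed after 5 h.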

Experiment [2] can be described thus: qHTS assay to identify small molecule antagonists of the androgen receptor (AR) signaling pathway using the MDA cell line in the presence of 0.5 nM R1881 - cell viability counter screen (AID 1259242). Note: nearly all actives have a fitted effect of over 45% in size. The note with it: MDA-kb2 viability, CellTiter-Fluor protease fluorescence, 16 h; series mostly up to 92.4 µM. The gist of the method:
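Live-cell protease activity was measured by CellTiter-Fluor fluorescence after 30 min. Before that, MDA-kb2 MMTV-luciferase cells had 16 hr at 37C without CO2, exposed to test compounds and 0.5 nM R1881 final.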
A general note: qHTS replaces the single test concentration by a dilution series.

In experiment [3] the target is Estrogen receptor (Homo sapiens) (UniProt P03372). Briefly: qHTS assay to identify small molecule antagonists of the estrogen receptor alpha (ER-alpha) signaling pathway using the BG1 cell line in the presence of 0.1 nM 17-beta-estradiol (AID 1259244). Note: nearly all actives have a fitted effect of over 50% in size. The conditions noted are these: VM7Luc4E2 (BG1) ERE-luciferase, antagonist mode, 0.1 nM E2, 22 h; series mostly up to 92.4 µM. The gist of the method:
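Luciferase luminescence (ONE-Glo, 30 min at room temperature) was read after 22 hr at 37C exposure to compounds plus 17beta-estradiol at 0.1 nM final. Cells were VM7Luc4E2 with endogenous ER-alpha and an ERE-driven luciferase, pre-cultured 5 days in hormone-depleted medium.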

A short description of experiment [4]: qHTS assay to identify small molecule phospholipidosis (PLD) inducers (AID 1259344; active = well fitted curve in the direction sought with a large enough effect; an effect the other way counts as inactive or inconclusive). The note with it: HepG2 phospholipidosis, LipidTOX Red imaging, 24 h; series mostly up to 38.3 µM. The gist of the method: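 Image-based: LipidTOX Red pit count/intensity per well and per cell; HepG2, 24 h compound at 37 C, PFA fixation, Hoechst counterstain.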
Experiment [5] in a line: qHTS assay to identify small molecule HDAC inhibitors - cell viability counter screen (AID 1259365). Note: nearly all actives have a fitted effect of over 50% in size. The note with it: HCT-116 viability, CellTiter-Glo ATP luminescence, 2 h; series mostly up to 92.4 µM. The gist of the method: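 To flag cytotoxic hits, 1,500 wild-type HCT-116 cells per well, plated the day before, receive test compounds for 2hr at 37 C before CellTiter-Glo reagent and a luminescence read.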

Experiment [6] is described as follows: qHTS assay to identify small molecule agonists of the sonic hedgehog signaling (Shh) pathway - cell viability counter screen (AID 1259366). Note: nearly all actives have a fitted effect of over 50% in size. Note: potency is the fitted concentration of half-maximal effect. The conditions noted are these: NIH/3T3 Gli1-Luc viability, CellTiter-Fluor, 24 h; series mostly up to 92.4 µM. An outline of the steps:
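Fluorescence from CellTiter-Fluor reports live cells in this counter screen. NIH/3T3-derived Gli1-Luc reporter cells receive test compounds for 24hr at 37C; reagent goes in at 23hr.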

The nature of experiment [7]: qHTS assay to identify small molecule antagonists of the sonic hedgehog signaling (Shh) pathway - cell viability counter screen (AID 1259367). Note: nearly all actives have a fitted effect of over 55% in size. Note: potency is the fitted concentration of half-maximal effect. The conditions noted are these: NIH/3T3 Gli1-Luc viability, CellTiter-Fluor, 24 h; series mostly up to 42.5 µM. An outline of the steps:
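Tox21 library chemicals were tested on a Gli1-Luc NIH/3T3 clone (2,000 cells/well) stimulated by conditioned medium; viability was quantified as fluorescence from CellTiter-Fluor reagent added at 23 hr.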

In experiment [8] the target is Androgen receptor (Homo sapiens) (UniProt P10275). Briefly: qHTS assay to identify small molecule antagonists of the androgen receptor (AR) signaling pathway using the MDA cell line in the presence of 0.5 nM R1881 (AID 1259243). Note: nearly all actives have a fitted effect of over 50% in size. Note: potency is the fitted concentration of half-maximal effect. The note with it: MDA-kb2 MMTV-luciferase, R1881 0.5 nM, 16 h; series mostly up to 42.5 µM. An outline of the steps:
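Luminescent reporter readout (ONE-Glo, 30 min, room temperature) after 16 hr co-treatment of MDA-kb2 cells with test compounds and 0.5 nM R1881 final, at 37C without CO2. The MMTV-driven luciferase responds to both AR and GR.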

Experiment [9] is described as follows: qHTS assay to identify small molecule HDAC inhibitors (AID 1259364). Note: top concentration of the series differs between compounds; nearly all actives have a fitted effect of over 45% in size. The conditions noted are these: HCT-116 HDAC-Glo I/II luminescence, 2 h; series mostly up to 92.4 µM. The gist of the method: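 Luminescence read after 30 min room-temperature HDAC-Glo incubation measures cellular class I/II HDAC activity. Compounds were applied for 2 hr at 37 C to HCT-116 wild-type cells seeded the day before.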

Experiment [10] can be described thus: qHTS assay to identify small molecule antagonists of the estrogen receptor alpha (ER-alpha) signaling pathway using the BG1 cell line in the presence of 0.1 nM 17-beta-estradiol - cell viability counter screen (AID 1259241). Note: nearly all actives have a fitted effect of over 40% in size. The note with it: VM7Luc4E2 (BG1) viability, CellTiter-Fluor protease, 22 h, 0.1 nM estradiol agonist added; series mostly up to 92.4 µM. An outline of the steps:
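CellTiter-Fluor read (30 min, 37C) on ER-alpha/ERE-luc VM7Luc4E2 cells; 22 hr compound treatment; agonist 0.1 nM E2 final; same-well multiplex.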

Values joined by “and” are separate entries in the source; they are usually repeats but may differ in a detail not shown here. Equal values may be shown once. Records with an inconclusive call do not appear. Where a structure was tested more than once in an assay, its records may differ in their call. Active and inactive are the calls of the source. Unless noted, calls come from the whole dose curve; as a rule, active = well fitted curve in the direction sought with a large enough effect in the repeat runs; inconclusive = weak or mixed curves; inactive = no such curve, though single readings can be large; an effect the other way counts as inactive or inconclusive.
% is set by controls: 0 for no effect and ±100 for the full control effect.

Chain of Estrogen receptor (Homo sapiens) (P03372 whole entry, looked up): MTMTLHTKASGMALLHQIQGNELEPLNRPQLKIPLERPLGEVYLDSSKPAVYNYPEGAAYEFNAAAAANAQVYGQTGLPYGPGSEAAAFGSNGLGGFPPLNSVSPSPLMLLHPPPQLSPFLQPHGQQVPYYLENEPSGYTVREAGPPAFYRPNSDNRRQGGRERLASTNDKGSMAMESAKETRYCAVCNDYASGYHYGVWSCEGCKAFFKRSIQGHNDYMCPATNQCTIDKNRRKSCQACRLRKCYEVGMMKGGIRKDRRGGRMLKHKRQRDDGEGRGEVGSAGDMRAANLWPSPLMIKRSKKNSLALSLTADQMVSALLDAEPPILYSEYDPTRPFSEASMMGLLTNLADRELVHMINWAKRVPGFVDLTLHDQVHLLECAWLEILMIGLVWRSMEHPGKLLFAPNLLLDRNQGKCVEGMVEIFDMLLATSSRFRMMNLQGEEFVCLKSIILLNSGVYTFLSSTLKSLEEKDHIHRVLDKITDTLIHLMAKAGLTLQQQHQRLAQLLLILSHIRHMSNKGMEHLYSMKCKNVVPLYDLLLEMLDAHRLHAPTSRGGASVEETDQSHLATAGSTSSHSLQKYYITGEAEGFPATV
Chain of Androgen receptor (Homo sapiens) (P10275 whole entry, looked up): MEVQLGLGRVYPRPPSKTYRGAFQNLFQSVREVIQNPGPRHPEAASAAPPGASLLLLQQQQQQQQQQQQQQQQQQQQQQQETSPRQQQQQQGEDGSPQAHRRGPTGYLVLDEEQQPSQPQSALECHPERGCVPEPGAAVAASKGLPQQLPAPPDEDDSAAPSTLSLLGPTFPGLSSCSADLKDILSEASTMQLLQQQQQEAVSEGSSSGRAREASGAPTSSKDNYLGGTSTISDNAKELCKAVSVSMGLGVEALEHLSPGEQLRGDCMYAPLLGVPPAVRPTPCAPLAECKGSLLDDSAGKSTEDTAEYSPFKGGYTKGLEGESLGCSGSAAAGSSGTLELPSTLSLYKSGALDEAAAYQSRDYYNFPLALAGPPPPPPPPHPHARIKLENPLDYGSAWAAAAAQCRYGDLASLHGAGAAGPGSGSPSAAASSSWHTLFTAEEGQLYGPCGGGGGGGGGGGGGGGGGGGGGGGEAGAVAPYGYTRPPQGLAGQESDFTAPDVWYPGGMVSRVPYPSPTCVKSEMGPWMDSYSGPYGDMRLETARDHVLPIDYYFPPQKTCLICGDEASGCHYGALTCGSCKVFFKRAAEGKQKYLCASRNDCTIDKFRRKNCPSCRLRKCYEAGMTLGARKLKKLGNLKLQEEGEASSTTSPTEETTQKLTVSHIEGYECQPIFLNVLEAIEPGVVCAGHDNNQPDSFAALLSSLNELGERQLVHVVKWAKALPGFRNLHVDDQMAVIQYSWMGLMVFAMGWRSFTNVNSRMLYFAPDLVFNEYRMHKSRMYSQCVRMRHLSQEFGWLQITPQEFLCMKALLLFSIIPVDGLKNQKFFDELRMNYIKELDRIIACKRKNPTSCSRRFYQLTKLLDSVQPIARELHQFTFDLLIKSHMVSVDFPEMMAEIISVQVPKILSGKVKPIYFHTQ

For `CC(C)CCCC(C)N` (stereo unspecified), the Potency result in experiment [1], in experiment [2], in experiment [4], in experiment [6] and in [7] was “inactive” in each case. Moreover, the result in experiment [3] and in [5] was inactive.
As for `CC(=O)OCC(CCn1cnc2cnc(N)nc21)COC(C)=O`, the Potency result in experiment [1], in experiment [8], in [4], in [9] and in experiment [7] was “inactive” in each case. In addition, the result in experiment [3] and in experiment [5] was inactive.
For the compound `CC(=O)CC(C)(C)C1CCCCC1`, the Potency result in experiment [1], in experiment [2], in experiment [9], in [6] and in experiment [7] was “inactive” throughout. The result in experiment [3] and in experiment [5] was inactive.
`COC(=O)c1c(Cl)c(Cl)c(C(=O)OC)c(Cl)c1Cl`: in experiment [1], the Potency entry is “inactive and 110 nM (active)”. Also, the Potency entry in experiment [2], in [4] and in experiment [7] was “inactive” in each case. In addition, the result in [3] and in [5] was inactive.
Turning to `CC(C[N+](C)(C)C)OC(N)=O` (stereo unspecified), the outcome in experiment [10], in experiment [3] and in experiment [5] was inactive. In addition, the Potency result in experiment [2], in experiment [4], in experiment [9], in [6] and in experiment [7] was “inactive” each time.
Take `O=C(c1ccccc1)C1CCCCC1`: the outcome in [10], in experiment [3] and in experiment [5] was inactive. Moreover, the Potency result in experiment [2], in experiment [8], in [9], in experiment [6] and in experiment [7] was “inactive” each time.
Regarding `CCCCNC(=O)NCCCC`, the result in experiment [10], in [3] and in experiment [5] was inactive. For the same compound, the Potency entry in experiment [2], in experiment [8], in [9], in experiment [6] and in [7] was “inactive” each time.
Take `O=c1n(CCO)c(=O)n(CCO)c(=O)n1CCO`: the Potency entry in experiment [1] is “inactive and 38.9 µM (active)”; in [7], “inactive and 54.5 µM (active)”. For the same compound, the Potency result in [2], in [9] and in [6] was “inactive” in each case. Also, the result in [3] and in experiment [5] was inactive.
On to `O=C(CCCN1CCC(O)(c2cccc(C(F)(F)F)c2)CC1)c1ccc(F)cc1`, for which the Potency entry in [1], in experiment [2] and in experiment [7] was “inactive” each time. Moreover, the call in [5] was inactive.
Take `CC(C)(C)NCCNC(C)(C)C`: the Potency entry in [1], in experiment [2], in experiment [9], in experiment [6] and in experiment [7] was “inactive” in each case. Further, the outcome in [3] and in experiment [5] was inactive.
`CC(C)(c1ccc(O)cc1)c1ccc(O)cc1`: the outcome in experiment [10] and in experiment [5] was inactive. The Potency result in experiment [2], in experiment [4] and in experiment [9] was “inactive” throughout. Also, the Potency in [8] was 9.58 µM (active) and 6.98 µM (active); in experiment [6], “inactive and 12.4 µM (active)”.
As for `Oc1ccc(C2CNCCc3c2cc(O)c(O)c3Cl)cc1` (stereo unspecified), the Potency result in [1], in experiment [2], in [4], in experiment [9] and in experiment [7] was “inactive” each time. The outcome in experiment [5] was inactive.
Take `Brc1c(NC2=NCCN2)ccc2nccnc12`: the Potency entry in experiment [1], in experiment [2], in [4], in experiment [6] and in experiment [7] was “inactive” throughout. The compound was called inactive in experiment [5].
With `COC(=O)C1=C(C)NC(C)=C(C(=O)OC)C1c1ccccc1[N+](=O)[O-]`, the result in experiment [10], in [3] and in experiment [5] was inactive. For the same compound, the Potency entry in [2], in experiment [4] and in [9] was “inactive” each time. Further, the Potency in experiment [6] is 27.3 µM (active); in experiment [7] it was 30.7 µM (active) and inactive.
Take `C[C@H]1C[C@@H](O)CC(C)(C)C1`: the Potency entry in experiment [1], in experiment [2], in [9], in experiment [6] and in experiment [7] was “inactive” throughout. Besides, the compound was classed as inactive in [5].
Turning to `Cc1ccc(C#N)cc1`, the Potency entry in experiment [1], in experiment [6] and in experiment [7] was “inactive” throughout. The outcome in experiment [3] and in experiment [5] was inactive.
Turning to `C[C@H](NC(CCc1ccccc1)C(=O)O)C(=O)N1CCC[C@H]1C(=O)O` (stereo partly specified), the Potency result in experiment [1], in experiment [2], in experiment [4], in [6] and in experiment [7] was “inactive” in each case. The outcome in experiment [3] and in [5] was inactive.
Consider `COC(=O)NN`, for which the Potency entry in experiment [1], in [2], in experiment [9], in experiment [6] and in experiment [7] was “inactive” throughout. Moreover, the result in [3] and in experiment [5] was inactive.
As for `CCN1CCC[C@H]1CNC(=O)c1c(O)c(Cl)cc(Cl)c1OC`, the Potency entry in [1], in [2], in [4], in experiment [9] and in experiment [7] was “inactive” in each case. Also, the result in [3] and in [5] was inactive.
Regarding `C[C@](N)(Cc1ccc(O)cc1)C(=O)O`, in experiment [1], the cytotoxicity increase was -1.36% [at 6.97 µM] (inactive). In addition, the viability change, negative = cytotoxic in experiment [2] is 2.64% [at 8.39 µM] (inactive); in [6], 4.48% [at 8.39 µM] (inactive); in experiment [7], 4.1% [at 8.39 µM] (inactive). Further, the activity change, negative = inhibition in experiment [3] is -5.6% [at 8.39 µM] (inactive). Further, the Potency entry in [4] is “inactive”. The activity change, negative = cytotoxicity in experiment [5] was -1.98% [at 8.39 µM] (inactive).
Regarding `Cc1ccc(Cl)cc1Cl`, the Potency result in experiment [1], in experiment [9], in experiment [6] and in [7] was “inactive” each time. Further, the result in [3] and in [5] was inactive.
